In publication PMC12820563, “FoxP3 forms a head-to-head dimer in vivo and stabilizes its multimerization on adjacent microsatellites”:
Whole data set: some 16,000 sequences, median “rpm ratio (pull-down/input)” near 0.94, cut for the highest 2% near 1.7. The entries come from a sample that favours the highest values as a whole.

target: T1, MBP-FoxP1dN (Mus musculus, UniProt P58462 326-579); assay: PD-seq (MBP pull-down with sequencing); 20 mM Tris-HCl pH 7.5, 100 mM NaCl, 1.5 mM MgCl2, 0.4 uM protein, 0.1 uM dsDNA library, 30 min, room temperature, amylose pull-down; high values mean tight binding; details: protein: recombinant; tags: His6-MBP; chain copies: 2; dsDNA, one strand shown
T1 sequence: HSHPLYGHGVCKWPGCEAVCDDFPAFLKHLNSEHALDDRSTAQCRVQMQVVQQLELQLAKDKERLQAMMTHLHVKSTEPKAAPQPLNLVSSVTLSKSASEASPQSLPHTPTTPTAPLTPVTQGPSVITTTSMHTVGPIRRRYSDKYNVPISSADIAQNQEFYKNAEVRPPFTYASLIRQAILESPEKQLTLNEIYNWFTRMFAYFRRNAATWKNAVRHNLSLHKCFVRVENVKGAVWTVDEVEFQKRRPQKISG
Outline: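 A fragment of mouse FoxP3 or FoxP1 without its N-terminus, carrying a His6-MBP tag and produced in E. coli, was combined at 0.4 µM with a 0.1 µM degenerate double-stranded DNA library filled in with Klenow. The mixture sat for 30 min at room temperature in Tris pH 7.5 buffer containing NaCl and MgCl2. Protein–DNA complexes were captured on amylose resin, washed three times, and the DNA was freed with proteinase K, barcoded by PCR and sequenced on Illumina. Binding is expressed as reads-per-million enrichment of pull-down over input, with replicates pooled.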

Compared with “GATGATTGTTCTCCCAGCTGATGAATTATATTGTTCGAGTAAACAAATTTTCCTAATCTTTCTGTTCAAGCGCCATCTAC”, “GATGATTGTTCTCCCAGCTGATGAATTTTTATATTCGAGTAAACAAATTTTCCTAATCTTTCTGTTCAAGCGCCATCTAC” is lower in binding signal: 2.08 RPM ratio (pull-down/input) for the first, 1.1 RPM ratio (pull-down/input) for the second.

First: GATGATTGTTCTCCCAGCTGATGAATTTACTTTATCGAGTAAACAAATTTTCCTAATCTTTCTGTTCAAGCGCCATCTAC
Second: GATGATTGTTCTCCCAGCTGATGAATTACGTAGTTCGAGTAAACAAATTTTCCTAATCTTTCTGTTCAAGCGCCATCTAC
The binding signal of the first is higher: 1.46 RPM ratio (pull-down/input) for the first, 1.02 RPM ratio (pull-down/input) for the second.

Compared with “GATGATTGTTCTCCCAGCTGATGAATTATGGCGATCGAGTAAACAAATTTTCCTAATCTTTCTGTTCAAGCGCCATCTAC”, “GATGATTGTTCTCCCAGCTGATGAATTGGTAGGCTCGAGTAAACAAATTTTCCTAATCTTTCTGTTCAAGCGCCATCTAC” is lower in binding signal: 0.99 RPM ratio (pull-down/input) for the first, 0.819 RPM ratio (pull-down/input) for the second.

Compared with “GATGATTGTTCTCCCAGCTGATGAATTTACGTCGTCGAGTAAACAAATTTTCCTAATCTTTCTGTTCAAGCGCCATCTAC”, “GATGATTGTTCTCCCAGCTGATGAATTCTTTACGTCGAGTAAACAAATTTTCCTAATCTTTCTGTTCAAGCGCCATCTAC” is lower in binding signal: 1.25 RPM ratio (pull-down/input) for the first, 0.992 RPM ratio (pull-down/input) for the second.

Going from “GATGATTGTTCTCCCAGCTGATGAATTATTTACGTCGAGTAAACAAATTTTCCTAATCTTTCTGTTCAAGCGCCATCTAC” to “GATGATTGTTCTCCCAGCTGATGAATTTTTTACGTCGAGTAAACAAATTTTCCTAATCTTTCTGTTCAAGCGCCATCTAC”, the binding signal falls from 2.19 RPM ratio (pull-down/input) to 0.984 RPM ratio (pull-down/input).

Going from “GATGATTGTTCTCCCAGCTGATGAATTTATTACGTCGAGTAAACAAATTTTCCTAATCTTTCTGTTCAAGCGCCATCTAC” to “GATGATTGTTCTCCCAGCTGATGAATTGTTTACGTCGAGTAAACAAATTTTCCTAATCTTTCTGTTCAAGCGCCATCTAC”, the binding signal rises from 1.11 RPM ratio (pull-down/input) to 2.79 RPM ratio (pull-down/input).

First: GATGATTGTTCTCCCAGCTGATGAATTTATCCCTTCGAGTAAACAAATTTTCCTAATCTTTCTGTTCAAGCGCCATCTAC
Second: GATGATTGTTCTCCCAGCTGATGAATTGCGTACCTCGAGTAAACAAATTTTCCTAATCTTTCTGTTCAAGCGCCATCTAC
The binding signal of the first is lower: 1.05 RPM ratio (pull-down/input) for the first, 1.09 RPM ratio (pull-down/input) for the second.

Going from “GATGATTGTTCTCCCAGCTGATGAATTGGGGCGGTCGAGTAAACAAATTTTCCTAATCTTTCTGTTCAAGCGCCATCTAC” to “GATGATTGTTCTCCCAGCTGATGAATTGACAGGATCGAGTAAACAAATTTTCCTAATCTTTCTGTTCAAGCGCCATCTAC”, the binding signal rises from 0.782 RPM ratio (pull-down/input) to 1.1 RPM ratio (pull-down/input).

Going from “GATGATTGTTCTCCCAGCTGATGAATTGTTTATTTCGAGTAAACAAATTTTCCTAATCTTTCTGTTCAAGCGCCATCTAC” to “GATGATTGTTCTCCCAGCTGATGAATTCGTTTATTCGAGTAAACAAATTTTCCTAATCTTTCTGTTCAAGCGCCATCTAC”, the binding signal falls from 2.77 RPM ratio (pull-down/input) to 1.25 RPM ratio (pull-down/input).

Going from “GATGATTGTTCTCCCAGCTGATGAATTTATTGTTTCGAGTAAACAAATTTTCCTAATCTTTCTGTTCAAGCGCCATCTAC” to “GATGATTGTTCTCCCAGCTGATGAATTCTGGCTGTCGAGTAAACAAATTTTCCTAATCTTTCTGTTCAAGCGCCATCTAC”, the binding signal falls from 2.09 RPM ratio (pull-down/input) to 0.808 RPM ratio (pull-down/input).

First: GATGATTGTTCTCCCAGCTGATGAATTGCCGTAATCGAGTAAACAAATTTTCCTAATCTTTCTGTTCAAGCGCCATCTAC
Second: GATGATTGTTCTCCCAGCTGATGAATTAATGTAGTCGAGTAAACAAATTTTCCTAATCTTTCTGTTCAAGCGCCATCTAC
The binding signal of the first is higher: 1.39 RPM ratio (pull-down/input) for the first, 1.24 RPM ratio (pull-down/input) for the second.

Compared with “GATGATTGTTCTCCCAGCTGATGAATTGGCACAATCGAGTAAACAAATTTTCCTAATCTTTCTGTTCAAGCGCCATCTAC”, “GATGATTGTTCTCCCAGCTGATGAATTAATTATTTCGAGTAAACAAATTTTCCTAATCTTTCTGTTCAAGCGCCATCTAC” is lower in binding signal: 1.34 RPM ratio (pull-down/input) for the first, 1.12 RPM ratio (pull-down/input) for the second.

First: GATGATTGTTCTCCCAGCTGATGAATTATTTGATTCGAGTAAACAAATTTTCCTAATCTTTCTGTTCAAGCGCCATCTAC
Second: GATGATTGTTCTCCCAGCTGATGAATTATTTTGTTCGAGTAAACAAATTTTCCTAATCTTTCTGTTCAAGCGCCATCTAC
The binding signal of the first is lower: 1.05 RPM ratio (pull-down/input) for the first, 1.32 RPM ratio (pull-down/input) for the second.

First: GATGATTGTTCTCCCAGCTGATGAATTATTATTTTCGAGTAAACAAATTTTCCTAATCTTTCTGTTCAAGCGCCATCTAC
Second: GATGATTGTTCTCCCAGCTGATGAATTATTAATTTCGAGTAAACAAATTTTCCTAATCTTTCTGTTCAAGCGCCATCTAC
The binding signal of the first is higher: 3.1 RPM ratio (pull-down/input) for the first, 1.34 RPM ratio (pull-down/input) for the second.

Going from “GATGATTGTTCTCCCAGCTGATGAATTATTTGTTTCGAGTAAACAAATTTTCCTAATCTTTCTGTTCAAGCGCCATCTAC” to “GATGATTGTTCTCCCAGCTGATGAATTATTGCTTTCGAGTAAACAAATTTTCCTAATCTTTCTGTTCAAGCGCCATCTAC”, the binding signal falls from 2.21 RPM ratio (pull-down/input) to 1.74 RPM ratio (pull-down/input).

Going from “GATGATTGTTCTCCCAGCTGATGAATTATTGTGTTCGAGTAAACAAATTTTCCTAATCTTTCTGTTCAAGCGCCATCTAC” to “GATGATTGTTCTCCCAGCTGATGAATTGCTTATTTCGAGTAAACAAATTTTCCTAATCTTTCTGTTCAAGCGCCATCTAC”, the binding signal falls from 2.1 RPM ratio (pull-down/input) to 1.62 RPM ratio (pull-down/input).

First: GATGATTGTTCTCCCAGCTGATGAATTATTTCTTTCGAGTAAACAAATTTTCCTAATCTTTCTGTTCAAGCGCCATCTAC
Second: GATGATTGTTCTCCCAGCTGATGAATTATTTTTTTCGAGTAAACAAATTTTCCTAATCTTTCTGTTCAAGCGCCATCTAC
The binding signal of the first is lower: 1.17 RPM ratio (pull-down/input) for the first, 1.5 RPM ratio (pull-down/input) for the second.

For “GATGATTGTTCTCCCAGCTGATGAATTATTTGCTTCGAGTAAACAAATTTTCCTAATCTTTCTGTTCAAGCGCCATCTAC”, the binding signal was 1.56 RPM ratio (pull-down/input).
